# Several values for one entry are separate records, joined by “and”; a condition that tells them apart may be missing. Equal entries are not always repeated. Results filed as inconclusive are left out. The source holds several records for some structures; these can differ, active in one and inactive in another. Activity calls are given as the source filed them. Calls come from the whole dose curve; as a rule, active = well fitted curve in the direction sought with a large enough effect; inconclusive = small, poorly fitted or top-dose-only effect, or another doubt; inactive = no such curve, though single readings can be large; an effect the other way counts as inactive or inconclusive.
# Experiments:
# [1] = target: Cytochrome P450 3A4 (Homo sapiens) (UniProt P08684); experiment: qHTS Assay for Inhibitors and Substrates of Cytochrome P450 3A4 (AID 884); note: potency is the fitted concentration of half-maximal effect; nearly all actives have a fitted effect of over 50% in size
# How it was run: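 20 nM human CYP3A4 with 25 uM Luciferin-PPXE (at KM) in 200 mM KPO4, preincubated 10 min with compound; NADPH regeneration started a 60 min RT reaction. Luciferin detected by luminescence, normalized to 57 uM ketoconazole as full inhibition.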
# [2] = target: Cytochrome P450 3A4 (Homo sapiens) (UniProt P08684); experiment: qHTS Assay for Activators of Cytochrome P450 3A4 (AID 885); note: nearly all actives have a fitted effect of over 65% in size
# How it was run: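 Quantitative HTS format: compounds preincubated with 20nM human CYP3A4 and Luciferin-PPXE substrate at KM, reaction started by NADPH regeneration, stopped after 60 min, luciferase luminescence read 20 min later.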
# [3] = target: Cytochrome P450 2D6 (Homo sapiens) (UniProt P10635); experiment: qHTS Assay for Inhibitors and Substrates of Cytochrome P450 2D6 (AID 891);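 note: luciferin methyl ether substrate demethylated by CYP2D6 with NADPH regeneration; % is set by controls: 0 for no effect and ±100 for the full control effect; nearly all actives have a fitted effect of over 60% in size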
# How it was run: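 Human CYP2D6 (5 nM) with 30 uM Luciferin-ME EGE (at Km) in 100 mM KPO4, compound preincubated 10 min, then NADPH regeneration system for 60 min at room temperature. Luciferin read by luminescence; normalized to 1.43 uM quinidine.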
# [4] = target: Cytochrome P450 2C19 (Homo sapiens) (UniProt P33261); experiment: qHTS Assay for Inhibitors and Substrates of Cytochrome P450 2C19 (AID 899); note: nearly all actives have a fitted effect of over 60% in size; note: potency is the fitted concentration of half-maximal effect
# How it was run: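 NADPH-dependent conversion of Luciferin-H EGE (10uM, at KM) by 5nM enzyme in 50mM KPO4, 60 min at 37C following 10 min compound preincubation. Stopped with luciferin detection buffer; luminescence read after 20 min.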
# Chain of Cytochrome P450 2C19 (Homo sapiens) (P33261 whole entry, looked up): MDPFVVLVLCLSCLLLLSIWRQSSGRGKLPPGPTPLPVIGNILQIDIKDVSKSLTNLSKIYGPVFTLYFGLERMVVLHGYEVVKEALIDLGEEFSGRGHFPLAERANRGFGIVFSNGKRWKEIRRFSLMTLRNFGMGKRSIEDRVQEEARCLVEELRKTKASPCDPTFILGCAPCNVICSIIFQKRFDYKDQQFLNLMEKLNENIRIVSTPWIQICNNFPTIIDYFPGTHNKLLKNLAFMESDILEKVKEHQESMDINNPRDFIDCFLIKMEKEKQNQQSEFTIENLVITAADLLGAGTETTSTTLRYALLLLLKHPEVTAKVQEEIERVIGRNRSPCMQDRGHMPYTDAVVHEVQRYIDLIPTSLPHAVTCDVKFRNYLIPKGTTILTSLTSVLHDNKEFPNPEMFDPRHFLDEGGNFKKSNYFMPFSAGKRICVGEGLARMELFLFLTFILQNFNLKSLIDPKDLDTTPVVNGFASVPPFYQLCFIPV
# Chain of Cytochrome P450 2D6 (Homo sapiens) (P10635 whole entry, looked up): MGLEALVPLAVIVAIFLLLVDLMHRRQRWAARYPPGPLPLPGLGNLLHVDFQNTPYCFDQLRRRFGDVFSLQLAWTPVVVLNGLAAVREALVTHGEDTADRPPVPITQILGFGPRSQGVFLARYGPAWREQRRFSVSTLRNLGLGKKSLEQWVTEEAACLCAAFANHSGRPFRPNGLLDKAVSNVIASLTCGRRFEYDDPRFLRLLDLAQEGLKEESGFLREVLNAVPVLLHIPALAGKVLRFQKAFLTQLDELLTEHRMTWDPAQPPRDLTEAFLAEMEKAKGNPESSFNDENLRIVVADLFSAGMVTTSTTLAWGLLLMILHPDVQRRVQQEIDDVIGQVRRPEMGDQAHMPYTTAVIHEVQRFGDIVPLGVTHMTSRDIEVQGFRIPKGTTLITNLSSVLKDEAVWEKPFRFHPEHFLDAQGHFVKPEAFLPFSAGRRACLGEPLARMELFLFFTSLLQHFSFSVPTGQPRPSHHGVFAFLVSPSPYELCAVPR
# Chain of Cytochrome P450 3A4 (Homo sapiens) (P08684 whole entry, looked up): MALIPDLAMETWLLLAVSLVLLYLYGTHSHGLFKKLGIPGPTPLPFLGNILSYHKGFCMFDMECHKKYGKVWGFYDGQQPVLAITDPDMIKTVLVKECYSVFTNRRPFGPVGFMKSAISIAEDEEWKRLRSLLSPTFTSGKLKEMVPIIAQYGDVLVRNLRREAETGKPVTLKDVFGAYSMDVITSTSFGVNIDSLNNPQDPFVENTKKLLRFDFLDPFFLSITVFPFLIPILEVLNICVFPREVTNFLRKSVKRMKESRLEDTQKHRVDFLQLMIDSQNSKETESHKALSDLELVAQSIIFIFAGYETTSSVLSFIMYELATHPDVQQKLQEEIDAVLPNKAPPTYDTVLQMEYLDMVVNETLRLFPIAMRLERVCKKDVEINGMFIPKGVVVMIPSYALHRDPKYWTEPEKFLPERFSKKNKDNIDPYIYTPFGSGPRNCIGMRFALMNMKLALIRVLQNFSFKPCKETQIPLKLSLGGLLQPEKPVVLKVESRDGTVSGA
structure (smiles),measurement,setting,value
CCC1=C2CC[C@H]3C(=O)N(c4ccccc4)C(=O)[C@H]3[C@H]2[C@@]2(Cc3ccccc3)C(=NCC3CC3)OC(=O)N2C1=O,Potency,[1],5.01 µM (active)
same,Potency,[2],inactive
CCC1=C(OC(=O)N(CC)CC)N2C(=O)OC(=NCc3ccccc3)[C@]2(C)[C@H]2C1=CC[C@H]1C(=O)N(CC(=O)OC)C(=O)[C@H]12,Potency,[1],5.01 µM (active)
same,Potency,[2],inactive
O=C1[C@H]2[C@H]3[C@H](O)[C@H](O)C/C(=N/OC[C@@H](O)COCc4ccco4)[C@@H]3CC[C@@H]2C(=O)N1Cc1ccc2c(c1)OCO2,Potency,[1],3.16 µM (active)
same,"activity change, positive = activation",[2],-99.9% [at 11.4 µM] (inactive)
CCC1=C2CC[C@H]3C(=O)N(CC)C(=O)[C@H]3[C@H]2[C@@]2(Cc3ccccc3)C(=O)N(Cc3ccccc3)C(=O)N2C1=O,Potency,[1],3.98 µM (active)
same,Potency,[2],inactive
O=C1C[C@@H](O)[C@@H](O)[C@H]2[C@@H]3C(=O)N(Cc4ccc5c(c4)OCO5)C(=O)[C@@H]3CC[C@H]12,Potency,[1],3.98 µM (active)
same,"activity change, positive = activation",[2],-78.5% [at 11.4 µM] (inactive) and -81.2% [at 11.4 µM] (inactive)
COc1cccc([C@@H]2Oc3ccc(OC)cc3/C(=N/O[C@@H](C)c3cn([C@H]4COC[C@H]4O)nn3)[C@@H]2O)c1,Potency,[1],3.16 µM (active)
same,"activity change, positive = activation",[2],-74.6% [at 11.4 µM] (inactive)
CCC1=C2CC[C@H]3C(=O)NC(=O)[C@H]3[C@H]2[C@@]2(C)C(=NCCc3c[nH]c4ccccc34)OC(=O)N2C1=O,Potency,[1],12.6 µM (active)
same,Potency,[2],inactive
CCCNC(=O)OC[C@@H]1O[C@H](CCO/N=C\C[C@H]2C=C[C@H](OC(C)=O)[C@@H](COC(C)=O)O2)C=C[C@@H]1Oc1ccc(OC)cc1,Potency,[1],3.98 µM (active)
same,"activity change, positive = activation",[2],-95.4% [at 11.4 µM] (inactive)
CCC1=C(OC(=O)N(CC)CC)N2C(=O)OC(=NCC(=O)OC)[C@]2(C)[C@H]2C1=CC[C@H]1C(=O)N(CC)C(=O)[C@H]12,Potency,[1],6.31 µM (active)
same,Potency,[2],inactive
CCC1=C2CC[C@H]3C(=O)N(CC(=O)OC)C(=O)[C@H]3[C@H]2[C@@]2(Cc3ccccc3)C(=NCCOC)OC(=O)N2C1=O,Potency,[1],12.6 µM (active)
same,Potency,[2],inactive
O=C1[C@H]2[C@H]3[C@H](O)[C@H](O)C/C(=N/OC[C@@H](O)COCc4ccco4)[C@@H]3CC[C@@H]2C(=O)N1Cc1ccccc1,Potency,[1],3.16 µM (active)
same,"activity change, positive = activation",[2],-71.1% [at 11.4 µM] (inactive)
CCC1=C(OC(=O)N(CC)CC)N2C(=O)OC(=NCCc3c[nH]c4ccccc34)[C@]2(Cc2ccccc2)[C@H]2C1=CC[C@H]1C(=O)N(CC(=O)OC)C(=O)[C@H]12,Potency,[1],2.51 µM (active)
same,Potency,[2],inactive
COc1cccc([C@@H]2Oc3ccc(OC)cc3/C(=N/O[C@@H](C)CN3CCCc4nc(C)c(C)cc43)[C@@H]2O)c1,Potency,[1],3.16 µM (active)
same,"activity change, positive = activation",[2],-92.2% [at 11.4 µM] (inactive)
COC(=O)C/C=C\[C@@H](C)[C@@H](/C=N\O[C@@H](C)c1cn([C@H]2COC[C@H]2O)nn1)NS(=O)(=O)c1ccc(C)cc1,Potency,[1],3.98 µM (active)
same,"activity change, positive = activation",[2],-71.6% [at 11.4 µM] (inactive)
CCC1=C(OC(=O)N(CC)CC)N2C(=O)OC(=NCC3CC3)[C@]2(Cc2ccccc2)[C@H]2C1=CC[C@H]1C(=O)NC(=O)[C@H]12,Potency,[1],2 µM (active)
same,Potency,[2],inactive
CCC1=C(OC(=O)N(CC)CC)N2C(=O)OC(=NCC(=O)OC)[C@]2(Cc2ccccc2)[C@H]2C1=CC[C@H]1C(=O)N(CC(=O)OC)C(=O)[C@H]12,Potency,[1],5.01 µM (active)
same,Potency,[2],inactive
COC(=O)c1cccc(C23CC4(C2)[C@H](CN(Cc2cccnc2)[C@@H]4c2ccccc2)C3c2ccc(Cl)nc2)c1 (some centres not stated),Potency,[1],2 µM (active)
same,Potency,[2],inactive
N#Cc1ccc(C23CC4(C2)[C@H](CN(CC2CCCCC2)[C@@H]4c2ccccc2)C3c2ccccc2)cc1 (some centres not stated),Potency,[1],15.8 µM (active)
same,Potency,[2],inactive
CCC1=C(OC(=O)N(CC)CC)N2C(=O)OC(=NCC3CC3)[C@]2(Cc2ccccc2)[C@H]2C1=CC[C@H]1C(=O)N(c3ccccc3)C(=O)[C@H]12,Potency,[1],2.51 µM (active)
same,Potency,[2],inactive
O=C1C=C(NCCO)C(=O)c2cnccc21,Potency,[1],7.94 µM (active)
same,Potency,[2],inactive
CCc1cc2c(nc1CC)CCN(CC/C(C)=N/O[C@@H](C)c1cc(-c3c(C)cc(C)cc3C)no1)C2,Potency,[1],3.98 µM (active)
same,"activity change, positive = activation",[2],-69% [at 11.4 µM] (inactive)
CCC1=C(OC(=O)N(CC)CC)N2C(=O)OC(=NCCc3c[nH]c4ccccc34)[C@]2(C)[C@H]2C1=CC[C@H]1C(=O)N(CC)C(=O)[C@H]12,Potency,[1],1.26 µM (active)
same,Potency,[2],inactive
FC(F)(F)c1ccc(C2[C@H]3CN(Cc4cccnc4)[C@H](c4ccccc4)C34CC2(c2cccnc2)C4)cc1 (some centres not stated),Potency,[1],2 µM (active)
same,Potency,[2],inactive
CO[C@H]1COC(=O)[C@@H](Cc2ccccc2)NC(=O)[C@@H](C)COC(=O)CCC[C@@H]1C,Potency,[1],3.16 µM (active)
same,"activity change, positive = activation",[2],-63.9% [at 11.4 µM] (inactive)
same,Potency,[3],inactive
CC(C)(C)c1ccc(OC2C(O)COC2/C=C/C#Cc2ccccc2)cc1 (configuration not stated),Potency,[1],3.16 µM (active) and 3.98 µM (active)
same,"activity change, positive = activation",[2],-77.1% [at 11.4 µM] (inactive) and -67.5% [at 11.4 µM] (inactive)
same,Potency,[3],inactive
same,Potency,[4],3.16 µM (active) and inactive
C=C(C)C(O)/C=C/c1ccc(C)cc1 (configuration not stated),Potency,[1],3.98 µM (active)
same,"activity change, positive = activation",[2],-72.8% [at 11.4 µM] (inactive)
same,Potency,[3],inactive
same,Potency,[4],5.01 µM (active)

# Source: PubChem BioAssay (NCATS)
